Measured values: PubChem BioAssay AID1347416 (National Center for Advancing Translational Sciences (NCATS), 2020)
Hit rate of the full screen: of about 4,100 compounds, about 1,600 (39%) were called active. Another 25% or so got no clear call; they are omitted. The list shows a part of the results. Values without a mark were called inactive. Calls come from the whole dose curve; as a rule, active = well fitted inhibition curve with a large enough effect; inconclusive = small, poorly fitted or top-dose-only effect; inactive = no such curve, though single readings can be large or run the other way.

Assay: qHTS Validation assay for Inhibitors of Plasmodium falciparum Dd2 growth in vitro; note: nearly all actives have a fitted effect of over 70% in size
Conditions: P. falciparum Dd2 in RBCs, SYBR Green growth, 72 h; series mostly up to 28.7 µM; activity change, negative = inhibition: at the top concentration
Summary of the method: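 P. falciparum Dd2-infected red blood cells (2.5% hematocrit, 0.3% parasitemia) grown 72 h at 37 °C under 5% O2 with compounds in a titration, 29 uM to 0.5 nM final. Growth read as SYBR Green-1 fluorescence after ~16 h lysis; artesunate 300 nM as positive control.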
% is set by controls: 0 for no effect and ±100 for the full control effect; potency is the fitted concentration of half-maximal effect.

SMILES | Potency | activity change, negative = inhibition
CC(=O)c1cccc(N(C(=O)Cn2nnc3ccccc32)C(C(=O)NCc2ccccc2)c2ccc(F)cc2)c1 (configuration not stated) |  | 25.6%
Oc1ccc(-c2nc(C3CC3)nc3c2CCN(CC2CCCCC2)CC3)cc1 | 4.73 µM (active) | 
COc1cccc([S+](=O)([O-])N2CCC3(COc4ccccc4C(=O)N3)C2)c1 (configuration not stated) |  | 5.79%
COc1ccc(-c2nc3ccccc3s2)cc1NC(=O)c1cc2ccccc2o1 |  | -22%
CCc1ccc(NC(=O)CSc2nc3n[nH]c(C)c3c(=N)n2-c2ccc(C)cc2)cc1 | 6.68 µM (active) | 
c1ccc(Oc2ccc(Nc3cnc4ccc(N5CCOCC5)nn34)cc2)cc1 | 7.69 µM (active) | 
O=C1COc2ccc(-c3ccc(Cl)cc3)nc2CN1Cc1ccccc1 |  | 24% [at 43.1 µM]
COc1cc(NC(=O)Cn2c(=O)n(CC3CCCO3)c(=O)c3ccccc32)cc(OC)c1 (configuration not stated) |  | 13.1%
COc1ccc(NC(=O)c2cc3n(n2)CC(c2ccc(Cl)cc2)OC3)cc1Cl (configuration not stated) |  | 20.3%
O=C(CSc1nnc(Cc2cccs2)n1-c1ccc(Cl)cc1)NCc1ccc2c(c1)OCO2 |  | 12.4%
Cc1nnc(SCC(=O)Nc2nccs2)o1 |  | 35.8%
COc1ccc(C(=O)N2CCC3(CC2)CC(O)CCO3)c(OC)c1 (configuration not stated) |  | -13.5%
O=C(Nc1ccc(C2=NCCN2)cc1)c1ccc(C(=O)Nc2ccc(C3=NCCN3)cc2)c([N+](=O)[O-])c1 | 0.237 µM (active) | 
Cc1ccc(Cl)cc1N1CCN(C(=O)c2cn(CC(C)C)c(=O)c3c2c2ccccc2n3C)CC1 | 3.35 µM (active) | 
Cc1cc(Nc2cccc(Cl)c2)nc(NCc2ccccc2)n1 | 8.41 µM (active) | 
CCOC(=O)c1c(CN(C)C)oc2cc(CN(C)C)c(O)c(CSc3ccccc3)c12 | 0.596 µM (active) | 
O=C(Nc1ccccc1)[C@H]1O[C@H](CCN2CCN(c3ccc(F)cc3)CC2)CC[C@@H]1O | 10.9 µM (active) | 
O=C(NCc1ccccc1)N1CCC(c2nc(C3CCOCC3)no2)CC1 |  | 13%
COc1ccc(C(=O)N[C@@H]2CN(Cc3cccc(OC)c3)CCC[C@H]2O)cc1 | 10.9 µM (active) | 
O=C(NCCCNc1ccnc2cc(Cl)ccc12)c1ccccc1F | 0.842 µM (active) | 
Cc1ccc(Cn2nnc(C(=O)Nc3ccc(F)c(F)c3)c2N)cc1 |  | 6.12%

SMILES | Potency | activity change, negative = inhibition
O=C(N[C@H]1CO[C@H]2[C@@H]1OC[C@@H]2n1cc(-c2ccccc2)nn1)c1ccc(C(F)(F)F)cc1 |  | 30.8%
Cc1cc(C)n(CC(=O)N2C[C@@H](COc3ccccc3)[C@H](C(N)=O)C2)n1 |  | 15.8%
Cc1cccn2c(=O)c3cc(C(=O)NCCc4ccc(S(N)(=O)=O)cc4)n(C)c3nc12 |  | 52.4%
Cc1nn(-c2ccccc2)nc1C(=O)Oc1cc(C(F)(F)F)nn1-c1ccccc1 |  | 11.3%
CC(C)(C(=O)N1CCN(Cc2ccccc2)CC(O)C1)c1ccccc1 (configuration not stated) |  | -5.37%
Cc1ccc(S(=O)(=O)c2nnn3c2nc(N2CCN(c4ccccn4)CC2)c2ccccc23)cc1 | 7.5 µM (active) | 
Cc1ccc(C(=O)N2CCCC(n3cc(-c4nc(-c5ccccc5)no4)nn3)C2)cc1 (configuration not stated) |  | 0.926%
COc1cnc(-c2ccccn2)nc1Sc1c(Cl)cccc1Cl | 2.99 µM (active) | 
Cc1ccc(OCC(=O)Nc2ccccc2C(=O)OCc2cc(=O)n3ccsc3n2)cc1 |  | 36.1%
CCO[C@H]1CN(C(=O)CCc2nc3c(C)c(C)ccc3[nH]2)C[C@@H]1O |  | 14.7%
CC(C)OC(=O)c1cccc(NC(=O)Cn2nnc3sc4c(c3c2=O)CCCC4)c1 |  | -28.7%
COc1ccc(NC(=O)c2ccc3c(c2)N(C)C2CCCCN2C3=O)cc1 (configuration not stated) |  | 11.3%
O=C(c1cccc(O)c1)N1CC=C(c2cnc3cnc(-c4ccccc4)cn23)CC1 | 9.68 µM (active) | 
Cc1ccc2c(c1)COc1c3ccc(C(=O)O)cc3nn1-2 |  | 5.75%
Cc1ccc(-c2cc(C(F)(F)F)n3ncc(C(=O)N4CCCCC4c4cccnc4)c3n2)cc1 (configuration not stated) | 1.88 µM (active) | 
CC(=O)Nc1ccc(CN2C(=O)OC3(CCN(C(=O)C4CCC4)CC3)C2(C)c2ccccc2)cc1 (configuration not stated) |  | -21.2%
CCC(C)NC(=O)c1ccccc1NC(=O)C1COc2ccccc2O1 (configuration not stated) | 10.6 µM (active) | 
COc1cccc(OC)c1C(=O)NC(=S)Nc1ccc2c(c1)C(=O)N(C)C2=O | 0.944 µM (active) | 
CCCCN(CC)CCNC(=O)c1cc2c(-c3ccc(Cl)cc3)nn(C)c2s1 | 0.668 µM (active) | 
Oc1cc(NCc2ccccc2)cc2cccnc12 | 2.99 µM (active) | 
N=c1n(CCN2CCCCC2)c2ccccc2n1CC(O)COc1ccc(Cl)cc1Cl (configuration not stated) | 4.22 µM (active) | 

SMILES | Potency | activity change, negative = inhibition
Cc1ccc(CSCc2ccc(C(=O)NC3CC3)o2)cc1 | 2.66 µM (active) | 
Cc1ccc(Oc2c(C(F)(F)F)oc3c(CN4CCC(C)CC4)c(O)ccc3c2=O)cc1 | 1.68 µM (active) | 
Cn1nc(C(=O)NCC(=O)N2CCCCCCNC(=O)CC2c2ccccc2)c2ccccc21 (configuration not stated) | 2.11 µM (active) | 
CCN(CC)CCNC(=O)c1ccc(NC(=O)c2cccc(S(=O)(=O)N3CCc4ccccc43)c2)cc1 | 5.31 µM (active) | 
O=C(Nc1nc2c(F)cccc2s1)c1ccc(S(=O)(=O)N2CCCc3ccccc32)cc1 |  | 23.7%
CCc1ccc2oc(-c3ccc(NC(=O)c4cc5ccccc5o4)cc3)nc2c1 |  | -19.7%
CCN1CCN(c2cc(C)c3cc(NC(=O)/C=C/c4cccc(OC)c4OC)ccc3n2)CC1 | 5.96 µM (active) | 
CCOC(=O)c1nnn(-c2nonc2-n2cccc2)c1CN1CCCCC1 | 7.5 µM (active) | 
CCCC(=O)N1CCn2c(nnc2[C@@H]2C[C@@H](O)CN2Cc2ccccc2)C1 |  | 17.5%
CCOCCCn1c(SCC(=O)NCCCOC)nc2c(sc3ccccc32)c1=O |  | 59%
COc1ccc(CNC(=O)CCCn2c(=O)c3cccn3c3ccc(F)cc32)cc1OC |  | -21.9%
CC(Oc1ccccc1)C(=O)Nc1cnc(-c2cccc(Cl)c2)nc1 (configuration not stated) |  | -22.4%
CN1CCCN(C(=O)C2CCCO2)c2ccccc21 (configuration not stated) |  | -0.486%
Cc1n[nH]c(=S)n(/N=C/c2cccs2)c1=O |  | 16.4%
Oc1ccc(Cl)cc1CNCC1CCCCC1 | 4.22 µM (active) | 
O=C(NC1CC1)c1ccc(CSCc2cccc(F)c2)o1 | 8.41 µM (active) | 
COc1ccc2c(C)c(C(=O)N3CC(Oc4c(C)cccc4C)C3)oc2c1 |  | 41.8%
O=C1CCCCN1Cc1nc(C2CCOC2)no1 (configuration not stated) |  | 38.8%
COc1ccc(S(=O)(=O)N2CCC(CC(=O)NCc3ccccc3)C2)cc1 (configuration not stated) |  | 3.39%
CC(=O)NC1CC(c2cc(NCCCOC3CCN(C)CC3)ncn2)C1 (configuration not stated) |  | 29%
